Assay results: PubChem BioAssay (EPA / NIEHS)
Several values for one entry are separate records, joined by “and”; a condition that tells them apart may be missing. Equal values may be shown once. More than one record can exist for a structure, and the calls need not agree. Activity calls are given as the source filed them. How the source made its calls: active means hit-call score of the fitted dose curve at least 0.9, where 1 is the maximum; inactive means score below 0.9.

Columns and labels:
Details in all cases: primary human HUVEC with PBMC; actives raise or lower the signal
[1] = read-out: Interleukin-1 alpha (IL1a), IL1A (gene 3552); experiment: BSK_LPS_IL1a: BioMAP Diversity Plus: LPS Assay for Interleukin-1 alpha (IL1a) Biomarker Activity (AID 2283080)
In short: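 Human umbilical vein endothelial cells co-cultured with PBMC and stimulated with LPS; IL-1a measured by ELISA 24 h after dosing. Bidirectional fitting against DMSO; cytotoxicity checked by SRB staining in parallel cultures.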

[2] = read-out: Monocyte Chemoattractant Protein-1 (MCP1), CCL2 (gene 6347); experiment: BSK_LPS_MCP1: BioMAP Diversity Plus: LPS Assay for Monocyte Chemoattractant Protein-1 (MCP1) Biomarker Activity (AID 2283081);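 on AC50: secreted MCP-1 protein quantified by ELISA in culture supernatant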
In short: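 Human umbilical vein endothelial cells co-cultured with PBMC, LPS-stimulated; secreted MCP-1 measured by ELISA 24 h after compound addition. Bidirectional curve fitting against DMSO baseline; SRB total-protein staining in parallel cultures for cytotoxicity.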

[3] = BSK_LPS_PGE2: BioMAP Diversity Plus: LPS Assay for Prostaglandin E2 (PGE2) Biomarker Activity (AID 2283082);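 on AC50: secreted prostaglandin E2 measured by ELISA in LPS-stimulated co-culture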
In short: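 ELISA read-out of PGE2 from human umbilical vein endothelial cells co-cultured with peripheral blood mononuclear cells under LPS, 24 h post-dose. Gain or loss of signal scored relative to DMSO baseline.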

[4] = read-out: Macrophage colony-stimulating factor (MCSF), CSF1 (gene 1435); experiment: BSK_LPS_MCSF: BioMAP Diversity Plus: LPS Assay for Macrophage colony-stimulating factor (MCSF) Biomarker Activity (AID 2283083)
In short: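 HUVEC–PBMC co-culture, M-CSF measured by ELISA 24 h after chemical dosing. Fitted in both directions relative to DMSO as negative control; overt cytotoxicity assessed by SRB total-protein staining in parallel cultures.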

[5] = read-out: Tissue Factor, F3 (gene 2152); experiment: BSK_LPS_TissueFactor: BioMAP Diversity Plus: LPS Assay for Tissue Factor Biomarker Activity (AID 2283084)
In short: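 Human umbilical vein endothelial cells co-cultured with PBMC were dosed with compound. Cell-surface CD142 was measured by ELISA 24 h later. Activity was fitted bidirectionally against DMSO, with SRB total-protein staining in parallel cultures for cytotoxicity.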

[6] = read-out: Tumor necrosis factor (Homo sapiens) (UniProt P01375); experiment: BSK_LPS_TNFa: BioMAP Diversity Plus: LPS Assay for Tumour Necrosis Factor alpha (TNFa) Biomarker Activity (AID 2283085);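 on AC50: TNFa protein level quantified by ELISA in the co-culture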
In short: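 HUVEC/PBMC co-culture, LPS-stimulated; 24 h post-dose; TNFa by ELISA; gain or loss of signal fitted bidirectionally vs DMSO baseline.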

[7] = read-out: Vascular cell adhesion molecule 1 (VCAM1), VCAM1 (gene 7412); experiment: BSK_LPS_VCAM1: BioMAP Diversity Plus: LPS Assay for Vascular cell adhesion molecule 1 (VCAM1) Biomarker Activity (AID 2283086)
In short: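 ELISA read-out of VCAM-1 at 24 h post-dosing in an LPS-driven HUVEC/PBMC primary human co-culture; gain or loss of signal fitted bidirectionally against DMSO baseline. Cytotoxicity tracked in parallel cultures by SRB total-protein staining.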

CD38, CD38 (gene 952) = experiment: BSK_SAg_CD38: BioMAP Diversity Plus: SAg Assay for CD38 Biomarker Activity (AID 2283087)
In short: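 Measures CD38 on a human endothelial/PBMC co-culture driven by SEB and TSST-1, 24 h after compound exposure, using ELISA with fluorescence detection; DMSO defines baseline for bidirectional curve fitting.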

CD40, CD40 (gene 958) = experiment: BSK_SAg_CD40: BioMAP Diversity Plus: SAg Assay for CD40 Biomarker Activity (AID 2283088)
In short: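 HUVEC plus PBMC co-culture, superantigen-activated, with CD40 read by ELISA 24 h after dosing. Curves fitted in both directions against DMSO. Overt cytotoxicity checked by parallel SRB total-protein staining.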

CD69, CD69 (gene 969) = experiment: BSK_SAg_CD69: BioMAP Diversity Plus: SAg Assay for CD69 Biomarker Activity (AID 2283089);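 on AC50: cell surface CD69 protein quantified by ELISA with fluorescence detection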
In short: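 ELISA, fluorescence read-out: CD69 on human umbilical vein endothelial cell + PBMC co-culture, 24 h post-dosing. Gain or loss of signal fitted bidirectionally against DMSO baseline.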

Measured: AC50

Sequence of Tumor necrosis factor (Homo sapiens) (P01375 whole entry, looked up): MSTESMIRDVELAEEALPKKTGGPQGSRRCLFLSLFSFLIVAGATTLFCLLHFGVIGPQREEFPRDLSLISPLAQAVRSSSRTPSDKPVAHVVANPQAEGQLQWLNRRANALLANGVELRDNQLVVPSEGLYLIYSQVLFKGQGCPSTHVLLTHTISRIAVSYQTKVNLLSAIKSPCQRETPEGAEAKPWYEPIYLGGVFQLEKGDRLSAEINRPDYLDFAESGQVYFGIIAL

COc1nn(CSP(=S)(OC)OC)c(=O)s1
active: [3] 12.6 µM
inactive: all other assays above

CNC(=O)CSP(=S)(OC)OC
inactive: all assays above

ClC1C(Cl)C(Cl)C(Cl)C(Cl)C1Cl (stereo not given)
inactive: [1] | [2] | [3] | [4] | [5] | [6] | [7] | CD38, CD38 (gene 952) | CD40, CD40 (gene 958) | CD69, CD69 (gene 969)
active: [6] 13.3 µM | [7] 31.3 µM

COP(=S)(OC)Oc1ccc([N+](=O)[O-])cc1
active: [3] 14.6 µM | [4] 15.4 µM | CD38, CD38 (gene 952) 20 µM | CD40, CD40 (gene 958) 13.8 µM | CD69, CD69 (gene 969) 15.5 µM
inactive: [1] | [2] | [5] | [6] | [7]

COP(=S)(OC)Oc1ccc(SC)c(C)c1
active: [3] 30.1 µM | [4] 15.9 µM
inactive: all other assays above

CC1(C)C(C=C(Cl)Cl)C1C(=O)OC(C#N)c1ccc(F)c(Oc2ccccc2)c1 (stereo not given)
active: [3] 5.22 µM
inactive: all other assays above

CCS(=O)(=O)c1cccnc1S(=O)(=O)NC(=O)Nc1nc(OC)cc(OC)n1
active: [3] 2.31 µM | [6] 1.75 µM
inactive: all other assays above

CN1CSC(=S)N(C)C1
active: [1] 12.8 µM | [2] 11.9 µM | [3] 3.85 µM | [4] 10.8 µM | [5] 13.7 µM | [6] 8.45 µM | [7] 18.3 µM | CD38, CD38 (gene 952) 23.3 µM | CD40, CD40 (gene 958) 20 µM | CD69, CD69 (gene 969) 20 µM

CNC(=O)Oc1cccc(N=CN(C)C)c1
active: [5] 26.5 µM | [7] 17.4 µM | CD38, CD38 (gene 952) 33 µM | CD40, CD40 (gene 958) 34.6 µM
inactive: all other assays above

OCCOc1ccccc1
inactive: all assays above

O=C(Nc1ccccc1)Nc1cnns1
active: [6] 18.4 µM
inactive: all other assays above

CCOc1nc(NC)nc(NC(=O)NS(=O)(=O)c2ccccc2C(=O)OC)n1
inactive: all assays above

CCC(C)(C)C(=O)OC1=C(c2ccc(Cl)cc2Cl)C(=O)OC12CCCCC2
inactive: [3]
active: [1] 36.5 µM | [2] 31.2 µM | [4] 17.5 µM | [5] 14.1 µM | [6] 32.5 µM | [7] 24.4 µM | CD38, CD38 (gene 952) 10.3 µM | CD40, CD40 (gene 958) 10.6 µM | CD69, CD69 (gene 969) 14.9 µM

Oc1cc(Cl)ccc1Oc1ccc(Cl)cc1Cl
active: [1] 14.3 µM and 14.6 µM and 29 µM | [2] 19.9 µM [middle of 4 runs] | [3] 6.07 µM [middle of 4 runs] | [4] 18.7 µM [middle of 4 runs] | [5] 28.1 µM and 14.7 µM and 30.3 µM | [6] 31.2 µM [middle of 4 runs] | [7] 25.8 µM [middle of 4 runs] | CD38, CD38 (gene 952) 12.4 µM [middle of 4 runs] | CD40, CD40 (gene 958) 12.9 µM [middle of 4 runs] | CD69, CD69 (gene 969) 13.5 µM and 14.7 µM and 14.4 µM

O=C(O)C(F)(F)C(F)(F)C(F)(F)C(F)(F)C(F)(F)C(F)(F)C(F)(F)F
inactive: [1] | [2] | [3] | [4] | [5] | [6] | [7] | CD38, CD38 (gene 952) | CD40, CD40 (gene 958) | CD69, CD69 (gene 969)
active: [3] 35.5 µM and 27.5 µM | [6] 9.76 µM

O=S(=O)(O)C(F)(F)C(F)(F)C(F)(F)C(F)(F)C(F)(F)C(F)(F)C(F)(F)C(F)(F)F
active: [6] 15 µM | CD40, CD40 (gene 958) 20 µM
inactive: [1] | [2] | [3] | [4] | [5] | [6] | [7] | CD38, CD38 (gene 952) | CD40, CD40 (gene 958) | CD69, CD69 (gene 969)

CNC(=O)Oc1ccccc1OC(C)C
inactive: all assays above

CC(C)(C)C(O)C(Oc1ccc(Cl)cc1)n1cncn1 (stereo not given)
active: [3] 3.1 µM | [4] 20 µM | CD38, CD38 (gene 952) 4.99 µM | CD40, CD40 (gene 958) 8.99 µM
inactive: [1] | [2] | [3] | [4] | [5] | [6] | [7] | CD38, CD38 (gene 952) | CD40, CD40 (gene 958) | CD69, CD69 (gene 969)

CCCN(CCOc1c(Cl)cc(Cl)cc1Cl)C(=O)n1ccnc1
inactive: [1] | [2] | [5] | [7]
active: [3] 0.42 µM | [4] 20 µM | [6] 0.875 µM | CD38, CD38 (gene 952) 30.7 µM | CD40, CD40 (gene 958) 27.8 µM | CD69, CD69 (gene 969) 14.9 µM

CCN(CC)C(=O)SCc1ccc(Cl)cc1
active: [3] 7.03 µM
inactive: all other assays above

O=S1OCC2C(CO1)C1(Cl)C(Cl)=C(Cl)C2(Cl)C1(Cl)Cl (stereo not given)
active: [1] 16.3 µM | [2] 34.9 µM | [4] 30.2 µM | [5] 31.2 µM | [6] 32.2 µM | [7] 18.3 µM | CD38, CD38 (gene 952) 28.3 µM | CD40, CD40 (gene 958) 16.3 µM | CD69, CD69 (gene 969) 26.9 µM
inactive: [3]

[2H]C1([2H])[n+]2ccccc2-c2cccc[n+]2C1([2H])[2H]
inactive: all assays above

COC(=O)c1ccccc1CS(=O)(=O)NC(=O)Nc1nc(OC)cc(OC)n1
active: CD69, CD69 (gene 969) 5.03 µM
inactive: all other assays above

COP(=O)(OC)OC=C(Cl)Cl
active: [4] 20 µM | [6] 4.96 µM | [7] 30.1 µM
inactive: all other assays above

CC1(c2ccc(Oc3ccccc3)cc2)OC(=O)N(Nc2ccccc2)C1=O (stereo not given)
active: [2] 29.5 µM | [3] 6.92 µM | [4] 20 µM | [5] 28.4 µM | [7] 20 µM | CD38, CD38 (gene 952) 19.9 µM | CD40, CD40 (gene 958) 15.8 µM | CD69, CD69 (gene 969) 20 µM
inactive: [1] | [6]

O=[N+]([O-])/N=C1\NCCN1Cc1ccc(Cl)nc1
inactive: all assays above
